Results taken from ChEMBL document CHEMBL1201862, “PubChem BioAssay data set” (2004).
Hit rate of the full screen: of about 400,000 compounds, about 2,100 (0.53%) were called active. Inconclusive results (about 14%) are left out. The rule behind the calls is not given here. Many of the other results were omitted from the sample, so actives are more common in it than they were.

Molecular target: Ataxin-2 (Homo sapiens) (UniProt Q99700)
Test: qHTS for Inhibitors of ATXN expression.
Format: functional

Ataxin-2 (Homo sapiens), sequence (Q99700 whole entry): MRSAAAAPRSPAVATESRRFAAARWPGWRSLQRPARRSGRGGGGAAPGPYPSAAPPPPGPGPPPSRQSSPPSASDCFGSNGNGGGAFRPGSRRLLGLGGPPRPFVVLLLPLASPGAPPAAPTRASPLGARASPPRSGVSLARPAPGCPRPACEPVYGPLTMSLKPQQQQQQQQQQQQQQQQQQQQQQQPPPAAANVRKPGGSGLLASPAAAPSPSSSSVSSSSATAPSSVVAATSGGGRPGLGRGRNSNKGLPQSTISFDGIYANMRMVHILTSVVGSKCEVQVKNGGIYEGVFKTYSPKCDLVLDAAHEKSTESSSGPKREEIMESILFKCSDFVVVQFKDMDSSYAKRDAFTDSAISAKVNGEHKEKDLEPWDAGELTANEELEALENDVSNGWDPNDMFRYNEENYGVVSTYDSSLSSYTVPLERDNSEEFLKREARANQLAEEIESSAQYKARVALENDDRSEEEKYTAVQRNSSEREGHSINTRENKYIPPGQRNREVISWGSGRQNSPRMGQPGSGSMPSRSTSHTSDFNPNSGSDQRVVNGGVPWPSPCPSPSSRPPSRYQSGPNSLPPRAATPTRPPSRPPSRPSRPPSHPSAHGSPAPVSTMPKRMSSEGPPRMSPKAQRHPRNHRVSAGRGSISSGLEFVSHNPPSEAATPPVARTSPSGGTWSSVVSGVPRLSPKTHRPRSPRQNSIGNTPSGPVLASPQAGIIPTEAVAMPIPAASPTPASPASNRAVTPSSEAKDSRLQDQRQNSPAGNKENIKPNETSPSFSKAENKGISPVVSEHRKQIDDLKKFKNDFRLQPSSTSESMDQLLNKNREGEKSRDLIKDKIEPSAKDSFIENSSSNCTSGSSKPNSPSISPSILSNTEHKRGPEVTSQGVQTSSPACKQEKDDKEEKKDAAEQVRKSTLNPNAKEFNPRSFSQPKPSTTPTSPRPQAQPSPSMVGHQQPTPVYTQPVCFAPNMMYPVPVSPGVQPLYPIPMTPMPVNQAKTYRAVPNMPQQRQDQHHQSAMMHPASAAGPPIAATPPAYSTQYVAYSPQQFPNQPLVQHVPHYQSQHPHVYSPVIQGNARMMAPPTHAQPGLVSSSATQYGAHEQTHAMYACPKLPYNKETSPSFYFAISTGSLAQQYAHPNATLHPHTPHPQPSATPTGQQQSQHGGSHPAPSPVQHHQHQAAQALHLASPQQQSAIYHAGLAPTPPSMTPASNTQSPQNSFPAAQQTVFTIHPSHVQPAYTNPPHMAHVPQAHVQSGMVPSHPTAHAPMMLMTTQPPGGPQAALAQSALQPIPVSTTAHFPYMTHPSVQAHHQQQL

Structure (SMILES)	Potency
O=C(CN1CCCC1)Nc1ccc(Br)cc1	inactive
COc1ccccc1N1CCN(C2CCCN(C(=O)c3csc(C)n3)C2)CC1 (stereo not drawn)	inactive
COc1cccc(/C=N/NC(=O)c2c(C)nc3ccc(Cl)cn23)c1OC	inactive
CC(NC(=O)OC(C)(C)C)C(=O)Oc1ccc2ccc(=O)oc2c1 (stereo not drawn)	inactive
Cc1ccc(S(=O)(=O)N2CCN(CC(=O)N3CCCC3)CC2)c(C)c1	inactive
CN(C)/C=N/c1nc2nccc(-c3cccs3)n2n1	inactive
CCCc1c(-c2ccc(O)cc2)nn(-c2ccc(O)cc2)c1-c1ccc(O)cc1	25.1 µM (active)
Cc1ccc(NC(=O)CC2Nc3ccccc3NC2=O)cc1C (stereo not drawn)	inactive
COC(=O)C(=O)C/C(=N/Nc1ncnc2ccccc12)c1ccc(Cl)cc1	inactive
O=Cc1cn(-c2ccccc2)nc1-c1cc2cc(O)ccc2oc1=O	inactive
CCc1sc(NC(=O)CN2CCC(C(N)=O)CC2)nc1-c1ccccc1	inactive
COc1cccc(OC)c1C(=O)Nc1ccc(Br)c(C(=O)c2ccccc2)c1	inactive
Cc1ccc(C)c(NC(=O)CCNS(=O)(=O)c2ccc3nc(O)oc3c2)c1	inactive
O=C(O)/C=C/c1cn(-c2ccccc2)nc1-c1cccs1	inactive
Nc1ccc(N=Nc2ccc(O)cc2)c(N)n1	21.2 µM (active)
Nc1nc(O)cc(N=Nc2ccc(O)cc2)n1	17.8 µM (active)
O=C(/C=C/c1ccc(Cl)c([N+](=O)[O-])c1)c1ccc(O)cc1	28.2 µM (active)

Structure (SMILES)	Potency
CCN(CC(=O)NCc1ccc(F)cc1)C(=O)/C=C/c1cccs1	inactive
CN(C)C(=O)CCc1ccc2c3c([nH]c2c1)[C@]1(CCC2CCCC2)[C@@H](C(=O)N2CCOCC2)C[C@H](CC(=O)NCCC2=CCCCC2)C(=O)N1CC3	35.5 µM (active)
Cc1ccc(C2(c3ccc(C)cc3)NC(=O)N(CC(=O)NCCCN3CCCC3=O)C2=O)cc1	inactive
CCOC(=O)CC1c2nc3ccccc3cc2CN1C(=O)OCC (stereo not drawn)	inactive
O=C1C=C(N(CCO)Cc2ccccc2)c2ccccc2C1=O	29.9 µM (active)
COc1ccc(OC(C)C(=O)N(C)Cc2nc(-c3ccc(C)cc3)no2)cc1 (stereo not drawn)	inactive
O=C(c1ccccc1)c1ccsc1C(=O)c1ccccc1	inactive
CCC(=C(c1ccc(OC)cc1)c1ccc(OC)cc1)c1cn(CC(O)CN(CCO)CCO)c2ccccc12 (stereo not drawn)	39.8 µM (active)
CCCCNc1nc2cccnc2s1	inactive
Cc1ccc(C)c(N2CCN(C(=O)c3ccc(Cn4c(=S)[nH]c5ccc(N6CCOCC6)cc5c4=O)cc3)CC2)c1	inactive
Cc1nc(NS(=O)(=O)c2ccccc2)sc1C(=O)NN	inactive
CCN(CC)c1ccc(C(=O)c2cnc(/N=C/N(C)C)s2)cc1	inactive
O=c1oc2cc(O)ccc2cc1-c1nc2ccccc2o1	inactive
COc1ccc(C(=N)NOC(=O)/C=C/c2ccccc2)cc1	inactive
CCc1ccc(OCC(O)CN2CCC(CN3C(=O)c4cccc5cccc(c45)C3=O)CC2)cc1 (stereo not drawn)	39.8 µM (active)
COc1ccc(Nc2cc(C(=O)NCCCN(C)Cc3ccccc3)c3ccccc3n2)c(OC)c1	14.1 µM (active)
